Experimental data: PubChem BioAssay (NCATS)
Results filed as inconclusive are left out. Calls of active or inactive are those of the source. The call rests on the fitted dose curve; in most records, active means well fitted curve in the direction sought with a large enough effect; inconclusive means small, poorly fitted or top-dose-only effect, or another doubt; inactive means no such curve, though single readings can be large; an effect the other way counts as inactive or inconclusive.

Legend:
[1] = Cellular Toxicity (caspase-3) Mesangial (AID 660); conditions: mesangial cells, normalized: DMSO 0%, 100 µM tamoxifen 100%; at 91.7 µM (top of the series);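 further: combined caspase 3 and 7 activity read by Caspase-Glo luminescence; cells exposed to compound for 16 h before the caspase read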
How it was run: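 Concentration-response qHTS: compound-induced rise in caspase 3/7 luminescence in human mesangial cells after 16 h, normalized to DMSO and 100 uM tamoxifen controls.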

[2] = Cellular Toxicity (caspase-3) SK-N-SH (AID 661);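 further: 0% = DMSO basal and 100% = 10 µM staurosporine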
How it was run: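 Caspase 3/7 activation is measured as a luminescence increase from aminoluciferin released by substrate cleavage in SK-N-SH cells after 16 hr compound treatment; values are AC50 from concentration-response curves.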

[3] = Cellular Toxicity (caspase-3) H-4-II-E (AID 663); conditions: H-4-II-E rat hepatoma, scaled: DMSO 0%, 100 µM tamoxifen 100%; at 92.2 µM (top of the series)
How it was run: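 Apoptosis induction is scored as increased luminescence from caspase 3/7 substrate cleavage in rat hepatoma H-4-II-E cells exposed to compound for 16 hr. Activity is scaled between DMSO and 100 uM tamoxifen.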

[4] = Cellular Toxicity (caspase-3) Hek293 (AID 664); conditions: HEK293 caspase-3 activation, DMSO = 0%, 100 µM tamoxifen = 100%; at 92.2 µM (top of the series);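 further: cells exposed to compound for 16 h at 37 °C before readout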
How it was run: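 Activation of caspase-3/7 is measured as increased luminescence from cleaved peptide-aminoluciferin substrate in HEK293 cells treated 16 hours at 37 °C. AC50 values come from Hill-equation fits of concentration-response data.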

[5] = Cellular Toxicity (caspase-3) N2a (AID 665);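 further: compound exposure lasted 16 h at 37 °C before readout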
How it was run: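 Plated mouse neuroblastoma N2a cells received titrated compounds for 16 h in complete medium. Caspase activity was then detected with a peptide-aminoluciferin luminescent reagent.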

[6] = Cellular Toxicity (caspase-3) NIH 3T3 (AID 666);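 further: caspase signal read after 16 h compound exposure; 0% = DMSO basal and 100% = 100 µM tamoxifen stimulation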
How it was run: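 Concentration-response qHTS in NIH 3T3 mouse fibroblasts scores caspase-3/7 activation as rising luminescence after 16 hr compound exposure. Signals are scaled between DMSO-only and 100 uM tamoxifen.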

[7] = Cellular Toxicity (caspase-3) Renal Proximal Tubule (AID 667); conditions: Potency: caspase-3 activation;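 further: cells exposed to compound for 16 hours at 37 °C before detection; 0% = DMSO basal and 100% = 10 µM staurosporine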
How it was run: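 Primary rat proximal tubule cells, 1000/well, 5 h plating at 37 °C, then compound 16 h at 37 °C. Caspase-Glo 3/7 reagent, 1 h RT, luminescence. Normalized to DMSO (basal) and 10 uM staurosporine (100%); Hill-fit AC50.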

[8] = target: Cytochrome P450 3A4 (Homo sapiens) (UniProt P08684); experiment: qHTS Assay for Inhibitors and Substrates of Cytochrome P450 3A4 (AID 884); further: on the % scale 0 is the no-effect control and ±100 the full control effect; nearly all actives have a fitted effect of over 50% in size
How it was run: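 20 nM human CYP3A4 with 25 uM Luciferin-PPXE (at KM) in 200 mM KPO4, preincubated 10 min with compound; NADPH regeneration started a 60 min RT reaction. Luciferin detected by luminescence, normalized to 57 uM ketoconazole as full inhibition.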

[9] = Cell Viability - LYMP2-001 (AID 921);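 further: 0% = DMSO only and full inhibition = tetraoctylammonium bromide control wells; nearly all actives have a fitted effect of over 70% in size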
How it was run: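 Human lymphoblastoid cells (Coriell), 2500 per well, were preincubated 5 hr at 37 C, then exposed to compounds in complete medium for 24 hr at 37 C. Cellular ATP was read by CellTiter-Glo luminescence; AC50 from Hill fits of concentration-response data.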

[10] = MultiTox-Fluor Cytotoxicity Assay - LYMP1-001 - Dead Cells (AID 946);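 further: 0% = DMSO and 100% = tetraoctylammonium bromide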
How it was run: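 In this qHTS, 15 uM tetraoctylammonium bromide defined 100% and DMSO defined basal activity. Lymphoblastoid cells (LYMP1-001, 2500 per well) received compound for 16 hr at 37 C before a fluorogenic dead-cell substrate readout at 485/520 nm.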

[11] = MultiTox-Fluor Cytotoxicity Assay - LYMP1-001 - Live Cells (AID 947);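 further: 0% = DMSO only and full inhibition = tetraoctylammonium bromide control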
[12] = Cell Viability - LYMP1-002 - Assay at 16 hr (AID 948);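 further: 0% = DMSO alone and full effect = 92 µM tetraoctylammonium bromide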
How it was run: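 Human lymphoblastoid cells (LYMP1-002), 2500/well, were preincubated 5 hr at 37 C, then exposed to compounds for 16 hr at 37 C in complete medium. Cellular ATP was read by CellTiter-Glo luminescence after 30 min at room temperature; AC50 from Hill fits.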

[13] = MultiTox-Fluor Cytotoxicity Assay - LYMP1-002 - Live Cells (AID 955); further: on the % scale 0 is the no-effect control and ±100 the full control effect
How it was run: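 Cytotoxicity in the human lymphoblastoid line LYMP1-002 is measured as loss of live-cell protease activity after 16 h treatment in complete culture medium. AC50 is derived from Hill-equation fits of qHTS concentration-response data.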

[14] = MultiTox-Fluor Cytotoxicity Assay - LYMP1-002 - Dead Cells (AID 960);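 further: 0% = DMSO and 100% = tetraoctylammonium bromide; nearly all actives have a fitted effect of over 60% in size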
How it was run: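 Acute cytotoxicity in a human lymphoblastoid line is scored as rising dead-cell protease signal after 16 hr exposure at 37 C, measured fluorometrically (485/520).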

[15] = MultiTox-Fluor Cytotoxicity Assay - LYMP1-003 - Dead Cells (AID 961);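 further: 0% = DMSO and 100% = tetraoctylammonium bromide; nearly all actives have a fitted effect of over 70% in size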
How it was run: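 Acute toxicity is scored as increased dead-cell protease activity in human lymphoblastoid LYMP1-003 cells after 16 h compound exposure in complete culture medium. Activity is normalized to DMSO basal and 15 uM tetraoctylammonium bromide as full response.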

[16] = MultiTox-Fluor Cytotoxicity Assay - LYMP1-003 - Live Cells (AID 962);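 further: 0% = DMSO only and full loss = 92 µM tetraoctylammonium bromide; cytotoxic hits lower the live-cell protease signal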
How it was run: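 Cells plated at 2500 per well and incubated 5 hr; compounds added and incubated 16 hr at 37 C; MultiTox-Fluor reagent added for 60 min at room temperature; fluorescence of liberated AFC measured at 405/510 nm.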

[17] = Cell Viability - LYMP1-003 - Assay at 24 hr (AID 963);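 further: plate controls were DMSO only for no effect and tetraoctylammonium bromide positive control for full effect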
How it was run: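 Acute toxicity in LYMP1-003 lymphoblastoid cells: 24 hr compound treatment at 37 C, ATP measured with CellTiter-Glo after 30 min at room temperature. AC50 derived by fitting the Hill equation to qHTS titrations.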

[18] = Cell Viability - LYMP2-003 (AID 965);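 further: cells exposed to compounds for 24 h before reading; 0% = DMSO only and full effect = 92 µM tetraoctylammonium bromide; nearly all actives have a fitted effect of over 50% in size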
How it was run: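 Human lymphoblastoid cells (2500/well) were pre-incubated 5 hr at 37 C, then exposed to compounds over a concentration range for 24 hr at 37 C. Intracellular ATP was read by CellTiter-Glo luminescence; AC50 came from Hill-equation fits.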

[19] = Cell Viability - LYMP1-003 - Assay at 40 hr (AID 964); further: on the % scale 0 is the no-effect control and ±100 the full control effect; nearly all actives have a fitted effect of over 60% in size
How it was run: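 This qHTS cytotoxicity screen treats human lymphoblastoid cells (LYMP1-003) with compounds for 40 hr and quantifies cellular ATP via luciferase luminescence.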

Cytochrome P450 3A4 (Homo sapiens), sequence (P08684 whole entry, looked up): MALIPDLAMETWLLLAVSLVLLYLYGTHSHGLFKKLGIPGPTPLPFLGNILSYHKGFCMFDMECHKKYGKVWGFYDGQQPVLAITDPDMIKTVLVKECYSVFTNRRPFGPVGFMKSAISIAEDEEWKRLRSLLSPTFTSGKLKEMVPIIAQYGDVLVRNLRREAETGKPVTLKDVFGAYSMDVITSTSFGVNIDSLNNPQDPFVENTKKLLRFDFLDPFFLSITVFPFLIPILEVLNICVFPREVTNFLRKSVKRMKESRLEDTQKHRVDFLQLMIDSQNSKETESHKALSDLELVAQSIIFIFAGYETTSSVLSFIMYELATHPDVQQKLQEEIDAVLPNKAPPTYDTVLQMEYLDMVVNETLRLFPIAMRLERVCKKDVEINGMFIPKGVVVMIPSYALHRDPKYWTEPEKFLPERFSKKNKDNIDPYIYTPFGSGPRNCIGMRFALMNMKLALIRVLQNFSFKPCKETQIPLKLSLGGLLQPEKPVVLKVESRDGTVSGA

O=C(O)CNC(=O)c1ccc(CO)o1
inactive: caspase-3 activation [1] -0.765% | outcome [2] | caspase-3 activation [3] -0.71% | caspase-3 activation [4] -0.0261% | outcome [5] | outcome [6] | Potency [7] | Potency [8] | Potency [9] | outcome [10] | outcome [11] | outcome [12] | outcome [13] | outcome [14] | Potency [15] | Potency [16] | Potency [17] | Potency [18]

Cc1c(N)cccc1[N+](=O)[O-]
inactive: caspase-3 activation [1] 0.18% | outcome [2] | caspase-3 activation [3] -0.123% | caspase-3 activation [4] 1.08% | outcome [5] | outcome [6] | Potency [7] | Potency [8] | Potency [9] | outcome [10] | outcome [11] | outcome [12] | outcome [13] | outcome [14] | Potency [15] | Potency [16] | Potency [17] | Potency [19] | Potency [18]

N#Cc1ccccc1
inactive: caspase-3 activation [1] -0.669% | outcome [2] | caspase-3 activation [3] 0.346% | caspase-3 activation [4] 1.36% | outcome [5] | outcome [6] | Potency [7] | Potency [8] | Potency [9] | outcome [10] | outcome [11] | outcome [12] | outcome [13] | outcome [14] | Potency [15] | Potency [16] | Potency [17] | Potency [18]

CC(=O)c1ccccc1[N+](=O)[O-]
inactive: caspase-3 activation [1] -0.0773% | outcome [2] | caspase-3 activation [3] 0.797% | caspase-3 activation [4] 1.17% | outcome [5] | outcome [6] | Potency [7] | Potency [8] | Potency [9] | outcome [10] | outcome [11] | outcome [12] | outcome [13] | outcome [14] | Potency [15] | Potency [16] | Potency [17] | Potency [19] | Potency [18]

Cc1ccccc1C#N
inactive: caspase-3 activation [1] 0.378% | outcome [2] | caspase-3 activation [3] 1.11% | caspase-3 activation [4] -1.44% | outcome [5] | outcome [6] | Potency [7] | Potency [8] | Potency [9] | outcome [10] | outcome [11] | outcome [12] | outcome [13] | outcome [14] | Potency [15] | Potency [16] | Potency [18]

C=C(C)OC(C)=O
inactive: caspase-3 activation [1] -0.109% | outcome [2] | caspase-3 activation [3] 2.67% | caspase-3 activation [4] -0.975% | outcome [5] | outcome [6] | Potency [7] | Potency [8] | Potency [9] | outcome [10] | outcome [11] | outcome [12] | outcome [13] | outcome [14] | Potency [15] | Potency [16] | Potency [17] | Potency [19] | Potency [18]

Fc1ccccc1
inactive: caspase-3 activation [1] -0.0832% | outcome [2] | caspase-3 activation [3] -0.374% | caspase-3 activation [4] -1.91% | outcome [5] | outcome [6] | Potency [7] | Potency [8] | Potency [9] | outcome [10] | outcome [11] | outcome [12] | outcome [13] | outcome [14] | Potency [15] | Potency [16] | Potency [17] | Potency [19] | Potency [18]

CC(C)Nc1ccccc1
inactive: caspase-3 activation [1] 1.26% | outcome [2] | caspase-3 activation [3] 0.457% | caspase-3 activation [4] 2.55% | outcome [5] | outcome [6] | Potency [7] | Potency [8] | Potency [9] | outcome [10] | outcome [11] | outcome [12] | outcome [13] | outcome [14] | Potency [15] | Potency [16] | Potency [17] | Potency [19] | Potency [18]

CCOC(=O)C(C)C(C)=O (centres undefined)
inactive: caspase-3 activation [1] 1.11% | outcome [2] | caspase-3 activation [3] 0.941% | caspase-3 activation [4] -0.825% | outcome [5] | outcome [6] | Potency [7] | Potency [8] | Potency [9] | outcome [10] | outcome [11] | outcome [12] | outcome [13] | outcome [14] | Potency [15] | Potency [16] | Potency [17] | Potency [18]

Cc1ccco1
inactive: caspase-3 activation [1] 0.332% | outcome [2] | caspase-3 activation [3] 1.57% | caspase-3 activation [4] -0.963% | outcome [5] | outcome [6] | Potency [7] | Potency [8] | Potency [9] | outcome [10] | outcome [11] | outcome [12] | outcome [13] | outcome [14] | Potency [16] | Potency [17] | Potency [19]

O=C(O)c1ccc(Cl)cc1Cl
inactive: caspase-3 activation [1] -1.03% | outcome [2] | caspase-3 activation [3] 0.226% | caspase-3 activation [4] 2.7% | outcome [5] | outcome [6] | Potency [7] | Potency [8] | Potency [9] | outcome [10] | outcome [11] | outcome [12] | outcome [13] | outcome [14] | Potency [15] | Potency [16] | Potency [17] | Potency [19] | Potency [18]

CC(=O)c1cc(C)oc1C
inactive: caspase-3 activation [1] 0.543% | outcome [2] | caspase-3 activation [3] -0.25% | caspase-3 activation [4] 0.799% | outcome [5] | outcome [6] | Potency [7] | Potency [8] | Potency [9] | outcome [10] | outcome [11] | outcome [12] | outcome [13] | outcome [14] | Potency [15] | Potency [16] | Potency [17] | Potency [18]

O=[N+]([O-])c1cc(C(F)(F)F)ccc1Cl
inactive: caspase-3 activation [1] -0.64% | outcome [2] | caspase-3 activation [3] 0.0893% | caspase-3 activation [4] -0.647% | outcome [5] | outcome [6] | Potency [7] | Potency [8] | Potency [9] | outcome [10] | outcome [11] | outcome [12] | outcome [13] | outcome [14] | Potency [15] | Potency [16] | Potency [18]

CCCCCCO
inactive: caspase-3 activation [1] 0.267% | outcome [2] | caspase-3 activation [3] 0.291% | caspase-3 activation [4] 0.42% | outcome [5] | outcome [6] | Potency [7] | Potency [8] | Potency [9] | outcome [10] | outcome [11] | outcome [12] | outcome [13] | outcome [14] | Potency [15] | Potency [16] | Potency [19] | Potency [18]

CCC(C)O (centres undefined)
inactive: caspase-3 activation [1] 0.681% | outcome [2] | caspase-3 activation [3] 1.46% | caspase-3 activation [4] -1.23% | outcome [5] | outcome [6] | Potency [7] | Potency [8] | Potency [9] | outcome [10] | outcome [11] | outcome [12] | outcome [13] | outcome [14] | Potency [15] | Potency [16] | Potency [17] | Potency [19] | Potency [18]
